Rows were chosen to be rich in hits. Some 7.6% of all compounds tested hit in one or more screens of this group.
KCNH2 WT inh: qHTS for Inhibitors of KCHN2 3.1: Wildtype qHTS. U2OS, BacMam KCNH2, thallium flux FluxOr; stronger effect = lower value. activity change, % at 1.84 µM. hit rate 0.37% among 340,000. AID 720551, 2013. Voltage-gated inwardly rectifying potassium channel KCNH2 (Homo sapiens), Q12809;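 active = maximum activity change below -70%; inconclusive = maximum activity change between -70% and -50%; inactive = maximum activity change above -50%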; also: % is scaled to controls: 0 for no effect and ±100 for the full control effect
Target sequence (Q12809 whole entry, looked up): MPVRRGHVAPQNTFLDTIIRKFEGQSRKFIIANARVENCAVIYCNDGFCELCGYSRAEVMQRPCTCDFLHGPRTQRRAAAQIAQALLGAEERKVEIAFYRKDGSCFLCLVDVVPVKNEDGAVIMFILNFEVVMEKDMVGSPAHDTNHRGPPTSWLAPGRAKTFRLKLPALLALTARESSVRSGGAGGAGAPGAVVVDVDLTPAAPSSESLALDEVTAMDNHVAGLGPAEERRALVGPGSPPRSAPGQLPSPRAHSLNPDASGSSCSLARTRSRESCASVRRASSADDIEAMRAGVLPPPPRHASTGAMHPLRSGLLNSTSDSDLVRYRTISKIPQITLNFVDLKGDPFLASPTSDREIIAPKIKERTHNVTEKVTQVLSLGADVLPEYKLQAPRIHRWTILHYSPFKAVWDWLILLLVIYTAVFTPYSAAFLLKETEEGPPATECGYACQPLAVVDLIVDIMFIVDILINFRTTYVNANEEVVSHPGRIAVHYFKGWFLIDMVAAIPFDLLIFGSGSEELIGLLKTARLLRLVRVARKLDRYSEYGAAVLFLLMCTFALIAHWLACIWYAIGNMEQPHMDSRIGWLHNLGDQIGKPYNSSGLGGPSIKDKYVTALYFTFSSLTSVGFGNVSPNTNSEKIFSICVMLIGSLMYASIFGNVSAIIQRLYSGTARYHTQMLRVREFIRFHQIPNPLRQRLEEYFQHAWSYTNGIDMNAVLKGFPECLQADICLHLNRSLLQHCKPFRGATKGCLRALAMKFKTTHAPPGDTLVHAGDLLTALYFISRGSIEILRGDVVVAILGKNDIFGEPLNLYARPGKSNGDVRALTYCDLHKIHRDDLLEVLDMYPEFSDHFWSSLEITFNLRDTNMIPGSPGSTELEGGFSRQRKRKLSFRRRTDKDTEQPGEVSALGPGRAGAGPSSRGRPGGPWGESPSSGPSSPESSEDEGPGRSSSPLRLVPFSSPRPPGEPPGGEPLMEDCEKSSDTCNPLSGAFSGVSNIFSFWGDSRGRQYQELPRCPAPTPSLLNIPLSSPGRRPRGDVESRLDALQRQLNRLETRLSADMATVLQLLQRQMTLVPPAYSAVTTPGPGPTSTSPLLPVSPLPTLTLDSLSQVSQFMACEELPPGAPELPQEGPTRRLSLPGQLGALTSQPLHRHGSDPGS
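U2OS cells were transduced with wild-type KCNH2 virus (2.03 x 10^8 / mL) for 4 h at room temperature, then cultured overnight at 37 C. Thallium flux was read with FluxOr dye. Rate constants were normalized to DMSO controls.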
KB-3-1 cytotox: qHTS assay for MDR1-selective chemotherapeutics: Primary screen using the parental adenocarcinoma cell KB-3-1; hit rate 1.4% among 400,000; Potency, µM (series often up to 46.1 µM), usual class: cytotoxic; AID 1347075, 2019; KB-3-1 viability, CellTiter-Glo ATP luminescence, 72 h; also: potency is read from the fitted curve at half-maximal effect; % is scaled to controls: 0 for no effect and ±100 for the full control effect; nearly all actives have a fitted effect of over 60% in size
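Multi-concentration cytotoxicity screen in KB-3-1 cells grown in DMEM lacking phenol red with 10% FBS. After 72 h at 37 °C with compound, ATP-dependent luminescence was recorded.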
KCNH2 3.1 block: qHTS for Inhibitors of KCHN2 3.1: Mutant qHTS | AID 720553, 2013 | Potassium voltage-gated channel subfamily H member 2, brain isoform KCNH2 3.1 (human) | U2OS KCNH2 3.1, thallium flux FluxOr; stronger effect = lower value | hit rate 0.95% among 340,000 | activity change, % (tested at about 1.8 µM);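 active = maximum activity change below -70%; inconclusive = maximum activity change from -70% to -50%; inactive = maximum activity change above -50%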;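 also: thallium influx rate constant from kinetic fluorescence after stimulation buffer; % is scaled to controls: 0 for no effect and ±100 for the full control effect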
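Thallium flux read-out: FluxOr dye with Red40 quencher in HBSS/HEPES, 45 min at RT. Rate constants from kinetic reads were normalized to positive and negative DMSO controls. Cells: U2OS virally expressing the 3.1 isoform.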
KB-V1 cytotox: qHTS assay for MDR1-selective chemotherapeutics: Primary screen using the drug-selected MDR subline cells KB-V1; KB-V1 MDR cells viability, CellTiter-Glo, 72 h; Potency, µM (doses to about 46.1 µM), most hits filed as cytotoxic; hit rate 3.4% among 400,000; AID 1347076, 2019; also: potency is read from the fitted curve at half-maximal effect; % is scaled to controls: 0 for no effect and ±100 for the full control effect; nearly all actives have a fitted effect of over 60% in size
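Cells of the MDR subline KB-V1 are plated, dosed with compound at multiple concentrations, and incubated 72 h at 37 degrees C; CellTiter-Glo is then added and luminescence read after 10 min.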
MCF10A rerep: A quantitative high throughput screen for small molecules that induce DNA re-replication in MCF 10a normal breast cells. Potency, µM (titrated, usually from 46.1 µM), without a hit: at the top dose activity, positive = re-replication, usual class: activators. MCF 10A DNA re-replication, Hoechst nuclear intensity, 48 h. hit rate 2.9% among 350,000; also: potency is read from the fitted curve at half-maximal effect; % of control where 0% means no effect; nearly all actives have a fitted effect of over 50% in size
SW480 rereplic: A quantitative high throughput screen for small molecules that induce DNA re-replication in SW480 colon adenocarcinoma cells | hit rate 1.8% among 340,000 | Potency, µM (titrated, usually from 46.1 µM), without a hit: at the top dose re-replication activation, actives largely listed as activators | SW480 DNA re-replication, Hoechst DNA content imaging, 48 h; also: potency is read from the fitted curve at half-maximal effect; % of control where 0% means no effect; nearly all actives have a fitted effect of over 55% in size
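Image-based DNA-content assay: after two days of treatment, nuclei were labelled with the DNA dye Hoechst and imaged, and hits were compounds raising the count of nuclei showing high fluorescence intensity.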
An asterisk follows results filed as active; i = inactive; ? = inconclusive; nt = not tested or not shown; [ ] = another dose, or the depositor's remark. Unless noted, calls follow the shape of the dose curve; as a rule, active = well fitted curve in the direction sought with a large enough effect; inconclusive = small, poorly fitted or top-dose-only effect, or another doubt; inactive = no such curve, though single readings can be large; an effect the other way counts as inactive or inconclusive.

SMILES | KCNH2 WT inh | KB-3-1 cytotox | KCNH2 3.1 block | KB-V1 cytotox | MCF10A rerep | SW480 rereplic
O=C(NCCN1CCN(C(=O)c2ccc(Br)cc2)CC1)c1ccc(Br)cc1 | -4 | ? | -83* | ? | 7% | -6%
Cc1ccccc1NC(=O)CN1C(=O)S/C(=C\c2ccc(-c3cccc(C(=O)O)c3C)o2)C1=O | -5 | i | 19 | i | 4% | 15%
Cc1ccc(Nc2ncc(C(=O)NCCCN3CCN(C)CC3)c3ccccc23)cc1Cl | 23 | i | -35 | ? | 23µM* | ?
CCCOc1cc(C)c(S(=O)(=O)NCCOC)cc1C | 0 | i | 4 | 18µM* | -2% | 1%
O=S(=O)(Nc1cccc(F)c1)c1ccc(S(=O)(=O)N2CCOCC2)cc1 | -7 | i | -74* | i | nt | nt
Cc1ccc([N+](=O)[O-])cc1NC(=S)NC(=O)CC(C)(C)C | -35 | i | -1 | 18µM* | -4% | 6%
CC(C)C(=O)Nc1ccc(/C=C2\C=Cc3ccccc32)cc1 | nt | i | nt | i | nt | nt
CCN1C(=O)c2cccc3c(N)ccc(c23)C1=O | -5 | i | -16 | i | 5% | 5%
Cc1ccccc1C(=O)NC1CCN(CC(=O)Nc2ccccc2)CC1 | 8 | i | -11 | i | -6% | -23%
C=CCN1C(=O)/C(=C/c2ccc(OC(C)=O)c(OCC)c2[N+](=O)[O-])SC1=S | -1 | ? | nt | ? | 3.7µM* | 23%
CC(=O)Nc1ccc(N=Cc2c(O)c3ccccc3oc2=O)cc1 | nt | i | 24 | i | 5% | -15%
Cn1ncc2c(=O)n(/N=C/c3ccccc3)cnc21 | 2 | i | 4 | i | 11% | -5%
Cn1cnc([N+](=O)[O-])c1Oc1ccccc1 | 0 | i | -4 | i | ? | 0%
O=C(NCc1ccccn1)c1ccc(OC2CCN(Cc3cccs3)CC2)cc1 | 11 | i | -13 | i | 0% | 21%
Cc1ccc(C(=O)NNC(=O)CCC(=O)NCc2ccccc2)cc1Br | 10 | i | 16 | ? | 3% | -2%
CCN1CCN(C(=O)c2ccc3c(c2)c(C)c(C)n3Cc2ccccc2)CC1 | 6 | i | -15 | i | ? | -2%
CCCCCCCCCCCCCCCCCCOC[C@H](COP(=O)([O-])OCC[N+](C)(C)C)OC | nt | nt | nt | nt | ? | 21µM*
COc1ccc(N2CCN(CCCNC(=O)c3ccc4nc(N5CCCCC5)sc4c3)CC2)cc1 | nt | i | nt | i | nt | nt
O=C(O)CCCNc1ccc(S(=O)(=O)N2CCCCC2)cc1 | 2 | i | 26 | i | -1%[9.22 µM] | -3%
CCOC(=O)c1c(NC(=O)C(=O)N/N=C/c2ccccc2O)sc2c1CCCCC2 | -14 | ? | 4 | 3.7µM* | -1% | ?
CC1=C(C)/C(=N\OS(=O)(=O)c2ccc(C)cc2)C=CC1=O | -7 | ? | 1 | ? | ? | 5.2µM*
CCCCCCCCCCOC(=O)C[N+](C)(C)C/C=C(/C)Cl | 3 | i | -14 | i | 23µM* | 5%
O=c1[nH]c(/C=C/c2ccccc2Cl)nc2ccccc12 | 0 | ? | 8 | i | 16% | 18µM*
CSc1nc(-c2ccc(Cl)cc2)c(C#N)c(=O)n1C | -5 | i | -4 | i | 0% | 0%
CCCCn1c(=O)[nH]c(=O)c2c1nc(-c1ccccn1)n2CC | -10 | i | 2 | ? | 7% | -20%
SMILES | KCNH2 WT inh | KB-3-1 cytotox | KCNH2 3.1 block | KB-V1 cytotox | MCF10A rerep | SW480 rereplic
Cc1ccc2oc(-c3cccc(NC(=O)COc4ccc(Cl)cc4)c3C)nc2c1 | nt | i | nt | i | nt | nt
CC1CC1c1ccc(/C=C(\C#N)C(=O)Nc2ccc(Cl)cc2Cl)o1 (stereo unspecified) | 3 | i | 2 | ? | 16µM* | nt
COC(=O)C1=C(COc2ccc(C=O)cc2OC)NC(=O)NC1c1cc(C)ccc1C (stereo unspecified) | -2 | ? | -3 | 21µM* | 12% | 0%
Cc1ccc(NC(=O)C(Cc2c[nH]c3ccccc23)NC(=O)OC(C)(C)C)c(C)c1 (stereo unspecified) | nt | i | nt | i | nt | nt
COc1ccc(C2CC(c3ccccc3)=NN2C(=O)COC(=O)c2cccc(S(=O)(=O)N(C)C)c2)cc1 (stereo unspecified) | 8 | i | -36 | 3.7µM* | -1% | -1%
O=C(NC(=S)NNC(=O)c1ccccc1O)c1ccccc1 | -2 | ? | -4 | i | 30% | 15µM*
COc1cccc(O)c1CN1CCC(C(=O)Nc2ccc(-c3cccc(C)c3)cc2)CC1 | -42 | 18µM* | -99* | ? | ? | ?
CCOc1ccc(N(C)S(=O)(=O)c2cc(-c3cc(C)no3)ccc2C)cc1 | -30 | ? | -9 | ? | ? | 21µM*
COc1ccc(C)cc1NS(=O)(=O)c1ccc(NC(=O)CN(c2cc([N+](=O)[O-])ccc2C)S(C)(=O)=O)cc1 | -18 | i | -3 | i | 22% | ?
COc1ccc2c(c1)CC/C(=C/c1ccncc1)C2=O | -5 | ? | 11 | ? | ? | ?
Cc1ccc(NC(=O)c2cc(C)n(-c3ccccc3)c2C)cc1 | -9 | i | -10 | i | 3.3µM* | 3%
CCOc1ccc(NC(=O)Cn2ncc3c2-c2cc(C)ccc2OC3)cc1 | nt | i | nt | i | nt | nt
Cc1nc(NC(=O)/C=C/c2ccco2)sc1C | 5 | 4.1µM* | -4 | ? | ? | 8.2µM*
Cc1oncc1C(=S)Nc1ccccc1 | 6 | i | ? | i | 8.2µM* | 6.5µM*
Cc1cc2c3c(c1)C(C)CC(C)(C)N3C(=O)C2=O (stereo unspecified) | 0 | i | 6 | i | 3% | 9%
Cc1ccc(-n2nnnc2-c2cnc3ccc(Cl)cc3c2-c2ccccc2)cc1 | 1 | 7.3µM* | -6 | ? | 21µM* | ?
CN(C)S(=O)(=O)c1cccc(NC(=O)CSc2nncn2-c2ccccc2)c1 | -7 | ? | -3 | i | 0.65µM* | -47%
S=C(NCc1ccc2[nH]c3c(c2c1)CCCC3)Nc1ccccc1Cl | -7 | ? | -14 | ? | 3.7µM* | 5%
Cc1ccccc1CC1SC(N=C(N)N)=NC1=O (stereo unspecified) | 1 | i | 0 | i | -1% | ?

High-throughput results deposited in PubChem by National Center for Advancing Translational Sciences (NCATS).
